Assay outcomes (PubChem BioAssay)
Sampled rows, rich in hits. Any-hit rate of the full collection: about 2.3%.
bovine MsrA act – activates bovine MsrA enzyme; AID 602163; actives 0.3% (n = 360,000); purified bovine MsrA, absorbance read-out; activation, % at 10.6 µM; in the data active = activation above about 7.5%;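 note: 0% = vehicle and 100% = reference activator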
PP5 inh – blocks human protein phosphatase 5 activity | inhibition, % at 6.7 µM | purified PP5c, OMFP substrate fluorescence | actives 0.18% (n = 320,000);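 active = inhibition above the campaign's mean inhibition across all tested compounds plus 3 SD, cut at about 9.5% in these data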;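 note: 0% = DMSO only and 100% = 100 µM cantharidin control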
PP1 counter – PP1-alpha (human) inhibition in PP5 counter-screen | actives 0.9% (n = 320,000) | inhibition, % at 6.7 µM | P62136 | purified PP1alpha, OMFP fluorescence;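 active = inhibition above the mean inhibition of all tested compounds plus 3 SD, computed separately for each screening campaign, cut at about 15% in these data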
Target sequence (P62136 whole entry, looked up): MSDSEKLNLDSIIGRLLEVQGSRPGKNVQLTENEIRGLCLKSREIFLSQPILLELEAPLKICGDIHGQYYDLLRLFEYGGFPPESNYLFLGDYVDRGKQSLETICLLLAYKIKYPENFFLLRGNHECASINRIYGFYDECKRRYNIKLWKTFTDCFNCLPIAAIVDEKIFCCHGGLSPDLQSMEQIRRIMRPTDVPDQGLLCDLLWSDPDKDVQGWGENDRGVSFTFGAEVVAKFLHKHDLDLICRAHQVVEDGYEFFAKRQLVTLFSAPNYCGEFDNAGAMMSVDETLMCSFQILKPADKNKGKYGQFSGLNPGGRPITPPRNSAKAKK
MsrA inh – inhibitors of bovine MsrA | purified bovine MsrA, absorbance read-out | inhibition, % at 15.5 µM | actives 0.75% (n = 360,000);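 note: 0% = vehicle wells with enzyme and 100% = reference inhibitor wells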
ZTA DNA inh – ZTA (EBV) inhibition in EBNA-1 counter-screen; P03206; ZTA-DNA binding, fluorescence polarization; inhibition, % at 11 µM; actives 0.15% (n = 320,000); AID 2234; in the data active = inhibition above about 33%
Target sequence (P03206 whole entry, looked up): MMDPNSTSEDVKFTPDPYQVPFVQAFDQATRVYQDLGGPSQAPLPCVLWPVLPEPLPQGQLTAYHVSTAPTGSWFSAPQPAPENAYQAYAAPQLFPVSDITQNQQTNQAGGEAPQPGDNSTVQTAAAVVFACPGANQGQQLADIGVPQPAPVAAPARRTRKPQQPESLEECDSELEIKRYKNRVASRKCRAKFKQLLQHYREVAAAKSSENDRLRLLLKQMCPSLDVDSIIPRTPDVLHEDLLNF
EBNA-1 inh – blocks EBNA-1 binding to DNA. inhibition, % at 14.8 µM. EBNA-1 DNA binding, fluorescence polarization. actives 0.34% (n = 300,000); in the data active = inhibition above about 28%
PP5 inh confirm – PP5 (human) inhibition, confirmation; shares compounds with PP5 inh; Purified PP5, fluorogenic phosphatase substrate, fluorescence; inhibition, % at 6.7 µM; actives 22% (n = 460); AID 2331; in the data active = inhibition above about 9.5%
PP1 inh counter – inhibits human PP1 phosphatase in PP5 counter-screen; shares compounds with PP5 inh; inhibition, % at 6.7 µM; actives 4% (n = 460); PP1 enzyme, fluorescent phosphatase substrate; in the data active = inhibition above about 16%
ZTA inh confirm – confirmation of Epstein-Barr virus ZTA DNA binding inhibitors. inhibition, % at 11.1 µM. Zta-ZRE DNA binding, fluorescence polarization. actives 30% (n = 320). shares compounds with ZTA DNA inh. AID 2361;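 active = mean inhibition across triplicate runs above the hit threshold derived for the original primary screen, cut at about 33% in these data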;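 note: 0% = Zta with DMSO and 100% = wells lacking Zta protein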
EBNA1 counter – blocks EBNA-1 DNA binding in ZTA counter-screen; shares compounds with ZTA DNA inh; fluorescence polarization; inhibition, % at 14.8 µM; 320 tested, under 10 active; AID 2362; call rule not given here
MsrA activ conf – bovine methionine sulfoxide reductase A activation confirmed; shares compounds with bovine MsrA act; purified bovine MsrA, absorbance read-out; activation, % at 10.6 µM; actives 12% (n = 1,000); AID 602270; in the data active = activation above about 4%;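 note: enzyme coupled to thioredoxin and thioredoxin reductase with NADPH; 0% = vehicle wells and 100% = reference activator wells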
MsrA conf – bovine MsrA inhibition, confirmed; AID 651822; shares compounds with MsrA inh; purified bovine MsrA, absorbance read-out; inhibition, % at 15.5 µM; actives 41% (n = 2,300);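 note: coupled to thioredoxin reductase with NADPH and selenocystamine and DMSO as substrate; 0% = vehicle only and 100% = full effect of reference inhibitor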
* marks the source's active call; other numbers are inactive results; · = not tested or not shown. Cut-off read from the data, not from the text of the source, unless noted: active = inhibition above about 4.5%; inactive = the rest.

SMILES	bovine MsrA act	PP5 inh	PP1 counter	MsrA inh	ZTA DNA inh	EBNA-1 inh	PP5 inh confirm	PP1 inh counter	others
CCN(CC)S(=O)(=O)c1ccc(O)c(NC(=O)c2cc(-c3cc(OC)c(OC)c(OC)c3)nc3ccccc23)c1	1	3	4	·	6	-7	·	·
Cc1ccc(NC2=C/C(=N/S(=O)(=O)c3cccs3)c3ccccc3C2=O)cc1C	-5	2	2	-1	6	-10	·	·
CCOC(=O)c1nn(-c2ccc(C)cc2)c(=O)c2c(N)scc12	8.6*	10.0*	4	1	1	8	23*	-3	MsrA activ conf=-2
O=c1c2ccc(Cl)cc2[nH]c(=S)n1Cc1cccnc1	1	11*	-3	-1	-9	-2	-4	-3
Cc1ccc(S(=O)(=O)Nc2ccc(NC(=O)Nc3cccc(C(F)(F)F)c3)cc2)cc1	-2	11*	4	-1	-1	10	4	3
O=C(c1ccc2c(=O)n(Cc3ccc(Cl)cc3)c(=S)[nH]c2c1)N1CCCC1	-5	0	0	-1	-5	-1	·	·
O=C(CSc1nnc(-c2cccs2)o1)NCC1CN(Cc2ccccc2)CCO1 (stereo unspecified)	-2	19*	-1	0	4	-2	-4	-6
CN1CCN(CC(=O)NN(Cc2ccccc2)c2ccccc2)CC1	-2	12*	-2	-1	9	3	2	-4
CC1(C(=O)NS(=O)(=O)c2cccc(C#N)c2)CCN1C(=O)Cc1ccccc1 (stereo unspecified)	-5	·	·	1	·	·	·	·
CC(=O)Nc1ccc(NC2=C/C(=N/S(=O)(=O)c3cccs3)c3ccccc3C2=O)cc1	1	14*	3	47*	23	-4	32*	0	MsrA conf=44*
CCCCCCCCCCCCCC(=O)NO	-13	·	·	0	·	·	·	·
Oc1ccc(N=Cc2ccc(-c3cccs3)s2)cc1	-9	11*	3	5.2*	46*	-1	0	-2	ZTA inh confirm=47*;EBNA1 counter=1
CN(CC(=O)Nc1cccc(F)c1)C(=O)c1ccc(S(=O)(=O)N2CCCC2)cc1	-4	3	-2	0	1	·	·	·
Cc1ccc(S(=O)(=O)Nc2ccc(C(=O)Nc3ccncc3)cc2)cc1	-4	2	0	2	-7	-3	·	·
O=C(O)c1ccc(S(=O)(=O)/N=C2\C=C(Nc3ccccc3F)C(=O)c3ccccc32)cc1	-2	9.6*	6	46*	62*	2	42*	12	ZTA inh confirm=69*;EBNA1 counter=11;MsrA conf=47*
Cc1cc(C)c(S(=O)(=O)/N=C2/C=C(Sc3ncn[nH]3)C(=O)c3ccccc32)cc1C	14*	11*	0	61*	32	-12	32*	12	MsrA activ conf=8.0*
COc1ccc(-n2nc(C(=O)NCC(=O)NCCC3=CCCCC3)c3ccccc3c2=O)cc1	-7	2	1	0	-4	-18	·	·
Cc1c(C)c2cc3c(C)coc3cc2oc1=O	-9	1	0	0	-1	-4	·	·
CC(=O)Nc1cc(Cl)ccc1OS(=O)(=O)c1ccc(C)cc1	-4	-3	-6	-2	0	-7	·	·
NC(=O)c1cccc(-c2cc(Nc3ccc(OC(F)(F)F)cc3)ncn2)c1	-2	10*	10	0	-19	-11	6	9
Cc1ccccc1NC1=C/C(=N\S(=O)(=O)c2cccs2)c2ccccc2C1=O	-6	15*	2	16*	15	8	51*	4	MsrA conf=29*
CCS(=O)(=O)N1Cc2ccccc2CC1C(=O)N(C)Cc1ccc(OC)c(F)c1 (stereo unspecified)	0	3	0	2	8	8	·	·
Nc1ccc(-c2nc3ccc([N+](=O)[O-])cc3[nH]2)cc1	-10	12*	-1	2	7	6	-5	-4
CCN(CC)S(=O)(=O)c1ccc(NC(=O)Nc2cccc(C(F)(F)F)c2)cc1	-6	8	6	0	-7	-9	·	·
C=CCNC(=O)CSc1nnc(-c2cccs2)o1	-9	-1	1	-1	-10	3	·	·
SMILES	bovine MsrA act	PP5 inh	PP1 counter	MsrA inh	ZTA DNA inh	EBNA-1 inh	PP5 inh confirm	PP1 inh counter	others
CCc1ccc(C2=NN(c3ccc(S(N)(=O)=O)cc3)C(c3ccc(F)cc3)C2)cc1 (stereo unspecified)	1	12*	-2	2	0	-5	2	1
O=C(Cc1ccc(S(=O)(=O)N2CCOCC2)s1)Nc1cc(C(F)(F)F)cc(C(F)(F)F)c1	-9	9.7*	7	-1	-8	·	13*	9
CCN1C[C@@H]2[C@@H]3C(=O)N(Cc4ccccc4)C(=O)[C@@H]3[C@](C)(C1=O)N2C(=O)c1ccc(Cl)c(Cl)c1	-1	·	·	0	·	·	·	·
COc1c(C)cc(C(O)c2ncc(-c3ccc4ccccc4c3)[nH]2)cc1C (stereo unspecified)	-5	·	·	0	·	·	·	·
CCOC(=O)C1CCCN(CC(O)COc2ccc(OC)cc2C(C)(C)C)C1 (stereo unspecified)	-3	11*	1	0	-11	-9	0	-4
Cc1ccc(NS(=O)(=O)c2ccc(NC(=O)c3cccc(NC(=O)C(C)C)c3)cc2)cc1	0	9.8*	1	0	-4	-25	4	2
CCCCCCCC(=O)OCC(=O)[C@@]1(O)CC[C@H]2[C@@H]3CCC4=CC(=O)CC[C@]4(C)[C@H]3[C@@H](O)C[C@@]21C	0	11*	-9	0	-9	9	3	4
CCOC(=O)c1nn(-c2ccc(F)cc2)c(=O)c2c(N)scc12	-1	3	-2	2	7	5	·	·
O=[N+]([O-])c1ccc(-c2nc3ccc([N+](=O)[O-])cc3[nH]2)cc1	-8	2	-2	1	9	5	·	·
CCN(CC)c1ccc(/C=C2/C(=O)N(c3ccc([N+](=O)[O-])cc3)N=C2N2CCOCC2)cc1	·	2	-1	·	5	1	·	·
COc1cc(/C=C2/C(=O)N(c3ccc([N+](=O)[O-])cc3)N=C2N2CCOCC2)ccc1O	-3	16*	-1	4.7*	-28	6	2	-2	MsrA conf=4.6*
